# Assay results from PubChem BioAssay AID1159580 (chemical genetic matrix, 2015).
# Where “and” joins values, the source holds several entries; their conditions need not be identical. Identical values can stand only once. Screen size: about 5,500 compounds; about 2,000 (36%) were called active. Inconclusive results (about 18%) are left out. The list shows a part of the results. A number with no mark means an inactive call. Rule as the data show it: active = normalized growth mostly below about 0.91 (no sharp cut-off); inconclusive = no clear call, values can overlap the other calls; inactive = mostly above about 0.92.
# Test: chemical genetic growth profiling, strain panel (AID 1159580);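 also: tested at 20 µM; growth read once vehicle control cultures reached saturation at 30 °C; 1 = growth at the plate median or of vehicle wells; lower values mean less growth of the strain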
# Details: growth OD
# [1] = S. cerevisiae deletion strains, locus YAL013W, strain DEP1, hits give low values
# [2] = S. cerevisiae deletion strains, locus YDR150W, strain NUM1, hits give low values
# [3] = S. cerevisiae deletion strains, locus YJR075W, strain HOC1, hits give low values
# [4] = S. cerevisiae deletion strains, locus YMR263W, strain SAP30, hits give low values
# [5] = S. cerevisiae deletion strains, locus YNL322C, strain KRE1, hits give low values
# [6] = S. cerevisiae deletion strains, locus YPL055C, strain LGE1, hits give low values
# [7] = S. cerevisiae deletion strains, locus YPL241C, strain CIN2, hits give low values
structure (smiles),measurement,setting,value
N[C@@H](Cc1cc(I)c(Oc2cc(I)c(O)c(I)c2)c(I)c1)C(=O)O,normalized growth,[1],1.05
same,normalized growth,"S. cerevisiae deletion strains, locus YBR021W, strain FUR4, hits give low values",1.07
same,normalized growth,"S. cerevisiae deletion strains, locus YBR229C, strain ROT2, hits give low values",1.02
same,normalized growth,"S. cerevisiae deletion strains, locus YCL029C, strain bik1, hits give low values",1.22 [resistant] (active)
same,normalized growth,"S. cerevisiae deletion strains, locus YDL035C, strain GPR1, hits give low values",1.04
same,normalized growth,"S. cerevisiae deletion strains, locus YDL074C, strain BRE1, hits give low values",1.04
same,normalized growth,"S. cerevisiae deletion strains, locus YDL101C, strain DUN1, hits give low values",1.04
same,normalized growth,"S. cerevisiae deletion strains, locus YDL134C, strain PPH21, hits give low values",1.03
same,normalized growth,"S. cerevisiae deletion strains, locus YDL185W, strain tfp1, hits give low values",1.03
same,normalized growth,"S. cerevisiae deletion strains, locus YDL192W, strain arf1, hits give low values",1.12 [resistant] (active)
same,normalized growth,"S. cerevisiae deletion strains, locus YDR101C, strain arx1, hits give low values",1.04
same,normalized growth,[2],1.06
same,normalized growth,"S. cerevisiae deletion strains, locus YDR162C, strain NBP2, hits give low values",1.03
same,normalized growth,"S. cerevisiae deletion strains, locus YDR318W, strain mcm21, hits give low values",1
same,normalized growth,"S. cerevisiae deletion strains, locus YDR388W, hits give low values",1.09 [resistant] (active)
same,normalized growth,"S. cerevisiae deletion strains, locus YDR502C, strain sam2, hits give low values",1.05
same,normalized growth,"S. cerevisiae deletion strains, locus YEL061C, strain CIN8, hits give low values",1.05
same,normalized growth,"S. cerevisiae deletion strains, locus YER110C, hits give low values",1.1
same,normalized growth,"S. cerevisiae deletion strains, locus YER155C, strain BEM2, hits give low values",1.06
same,normalized growth,"S. cerevisiae deletion strains, locus YER167W, strain BCK2, hits give low values",1.01
same,normalized growth,"S. cerevisiae deletion strains, locus YGL078C, strain dbp3, hits give low values",1.01
same,normalized growth,"S. cerevisiae deletion strains, locus YGL086W, strain mad1, hits give low values",1
same,normalized growth,"S. cerevisiae deletion strains, locus YGL248W, strain PDE1, hits give low values",1.02
same,normalized growth,"S. cerevisiae deletion strains, locus YGR078C, strain PAC10, hits give low values",1.03
same,normalized growth,"S. cerevisiae deletion strains, locus YGR135W, strain pre9, hits give low values",1.04
same,normalized growth,"S. cerevisiae deletion strains, locus YGR229C, strain SMI1, hits give low values",1.03
same,normalized growth,"S. cerevisiae deletion strains, locus YGR252W, strain gcn5, hits give low values",1.17
same,normalized growth,"S. cerevisiae deletion strains, locus YHR030C, strain SLT2, hits give low values",1.02
same,normalized growth,"S. cerevisiae deletion strains, locus YHR079C, strain IRE1 (second series), hits give low values",1.27 [resistant] (active)
same,normalized growth,"S. cerevisiae deletion strains, locus YHR079C, strain IRE1, hits give low values",1.05
same,normalized growth,"S. cerevisiae deletion strains, locus YHR094C, strain hxt1, hits give low values",1.04
same,normalized growth,"S. cerevisiae deletion strains, locus YHR129C, strain ARP1, hits give low values",1.04
same,normalized growth,"S. cerevisiae deletion strains, locus YHR200W, strain rpn10, hits give low values",1.19 [resistant] (active)
same,normalized growth,"S. cerevisiae deletion strains, locus YIL066C, strain RNR3, hits give low values",1.01
same,normalized growth,"S. cerevisiae deletion strains, locus YIL073C, strain SPO22, hits give low values",1.07
same,normalized growth,"S. cerevisiae deletion strains, locus YIL125W, strain kgd1, hits give low values",1.04
same,normalized growth,"S. cerevisiae deletion strains, locus YIR030C, strain dcg1, hits give low values",1.13 [resistant] (active)
same,normalized growth,"S. cerevisiae deletion strains, locus YJL095W, strain BCK1, hits give low values",0.994 and 1.02
same,normalized growth,"S. cerevisiae deletion strains, locus YJL134W, strain LCB3, hits give low values",1.03
same,normalized growth,"S. cerevisiae deletion strains, locus YJL168C, strain set2, hits give low values",1.1 [resistant] (active)
same,normalized growth,"S. cerevisiae deletion strains, locus YJL187C, strain SWE1 (second series), hits give low values",1.02
same,normalized growth,"S. cerevisiae deletion strains, locus YJR043C, strain POL32, hits give low values",1.04
same,normalized growth,"S. cerevisiae deletion strains, locus YJR066W, strain TOR1, hits give low values",0.978
same,normalized growth,[3],1.05
same,normalized growth,"S. cerevisiae deletion strains, locus YKL009W, strain mrt4, hits give low values",0.928
same,normalized growth,"S. cerevisiae deletion strains, locus YKL068W, hits give low values",0.963
same,normalized growth,"S. cerevisiae deletion strains, locus YKL085W, strain MDH1 (second series), hits give low values",0.995
same,normalized growth,"S. cerevisiae deletion strains, locus YKL085W, strain MDH1, hits give low values",0.995
same,normalized growth,"S. cerevisiae deletion strains, locus YKL190W, strain CNB1, hits give low values",1.04
same,normalized growth,"S. cerevisiae deletion strains, locus YKR001C, strain vps1, hits give low values",0.953
same,normalized growth,"S. cerevisiae deletion strains, locus YLR039C, strain RIC1, hits give low values",1.04
same,normalized growth,"S. cerevisiae deletion strains, locus YLR058C, strain SHM2, hits give low values",1.03
same,normalized growth,"S. cerevisiae deletion strains, locus YLR102C, strain apc9, hits give low values",1.09 [resistant] (active)
same,normalized growth,"S. cerevisiae deletion strains, locus YLR113W, strain HOG1, hits give low values",1.01
same,normalized growth,"S. cerevisiae deletion strains, locus YLR262C, strain YPT6, hits give low values",1.06
same,normalized growth,"S. cerevisiae deletion strains, locus YLR268W, strain sec22, hits give low values",1.05
same,normalized growth,"S. cerevisiae deletion strains, locus YLR330W, strain CHS5, hits give low values",1.13 [resistant] (active)
same,normalized growth,"S. cerevisiae deletion strains, locus YLR342W, strain FKS1 (second series), hits give low values",0.998
same,normalized growth,"S. cerevisiae deletion strains, locus YLR371W, strain rom2, hits give low values",1.2 [resistant] (active)
same,normalized growth,"S. cerevisiae deletion strains, locus YLR418C, strain cdc73, hits give low values",0.998
same,normalized growth,"S. cerevisiae deletion strains, locus YML016C, strain PPZ1, hits give low values",1.02
same,normalized growth,"S. cerevisiae deletion strains, locus YML032C, strain rad52, hits give low values",1.03
same,normalized growth,"S. cerevisiae deletion strains, locus YML124C, strain tub3, hits give low values",1.06
same,normalized growth,"S. cerevisiae deletion strains, locus YMR078C, strain ctf18, hits give low values",1.16 [resistant] (active)
same,normalized growth,"S. cerevisiae deletion strains, locus YMR223W, strain ubp8, hits give low values",1.25 [resistant] (active)
same,normalized growth,[4],1.06
same,normalized growth,"S. cerevisiae deletion strains, locus YMR307W, strain GAS1, hits give low values",1.05
same,normalized growth,"S. cerevisiae deletion strains, locus YNL067W, strain RPL9B, hits give low values",1.02
same,normalized growth,"S. cerevisiae deletion strains, locus YNL128W, strain TEP1, hits give low values",1.05
same,normalized growth,"S. cerevisiae deletion strains, locus YNL153C, strain GIM3, hits give low values",1.02
same,normalized growth,"S. cerevisiae deletion strains, locus YNL183C, strain NPR1, hits give low values",0.945
same,normalized growth,"S. cerevisiae deletion strains, locus YNL233W, strain BNI4, hits give low values",1.03
same,normalized growth,"S. cerevisiae deletion strains, locus YNL250W, strain rad50, hits give low values",1.04
same,normalized growth,"S. cerevisiae deletion strains, locus YNL271C, strain bni1, hits give low values",1
same,normalized growth,"S. cerevisiae deletion strains, locus YNL298W, strain CLA4, hits give low values",1.03
same,normalized growth,"S. cerevisiae deletion strains, locus YNL307C, strain MCK1, hits give low values",0.851 (active)
same,normalized growth,[5],1.05
same,normalized growth,"S. cerevisiae deletion strains, locus YNR052C, strain pop2, hits give low values",1.24 [resistant] (active)
same,normalized growth,"S. cerevisiae deletion strains, locus YOL006C, strain TOP1, hits give low values",1.02
same,normalized growth,"S. cerevisiae deletion strains, locus YOL012C, strain htz1",1.11
same,normalized growth,"S. cerevisiae deletion strains, locus YOL147C, strain pex11, hits give low values",1.08 [resistant] (active)
same,normalized growth,"S. cerevisiae deletion strains, locus YOR061W, strain CKA2, hits give low values",1.03
same,normalized growth,"S. cerevisiae deletion strains, locus YOR069W, strain VPS5, hits give low values",1.03
same,normalized growth,"S. cerevisiae deletion strains, locus YOR144C, strain elg1, hits give low values",1.2 [resistant] (active)
same,normalized growth,"S. cerevisiae deletion strains, locus YOR184W, strain ser1, hits give low values",1.01
same,normalized growth,"S. cerevisiae deletion strains, locus YOR231W, strain MKK1, hits give low values",1.02
same,normalized growth,"S. cerevisiae deletion strains, locus YOR316C, strain cot1, hits give low values",1.22 [resistant] (active)
same,normalized growth,[6],1.03
same,normalized growth,[7],1.05
same,normalized growth,"S. cerevisiae deletion strains, locus YPL256C, strain CLN2, hits give low values",1.06
same,normalized growth,"S. cerevisiae deletion strains, locus YPR119W, strain clb2, hits give low values",1.06
same,normalized growth,"S. cerevisiae deletion strains, locus YPR141C, strain kar3, hits give low values",1.23 [resistant] (active)
same,normalized growth,"S. cerevisiae deletion strains, locus YPR163C, strain tif3, hits give low values",1.14 [resistant] (active)
same,normalized growth,"S. cerevisiae deletion strains, locus YPR167C, strain met16, hits give low values",1.17 [resistant] (active)
same,normalized growth,"S. cerevisiae deletion strains, strain wtn01, hits give low values",1.02
same,normalized growth,"S. cerevisiae strains, strain wild type, hits give low values",1.04
N[C@@H](Cc1c[nH]c2ccc(O)cc12)C(=O)O,normalized growth,[1],1.02
same,normalized growth,"S. cerevisiae deletion strains, locus YAL040C, strain CLN3, hits give low values",0.959
same,normalized growth,"S. cerevisiae deletion strains, locus YCL061C, strain MRC1 (second series), hits give low values",1.01
same,normalized growth,[2],1.03
same,normalized growth,"S. cerevisiae deletion strains, locus YDR363W, strain ESC2, hits give low values",1.01
same,normalized growth,"S. cerevisiae deletion strains, locus YER002W, strain NOP16, hits give low values",1
same,normalized growth,[3],1.01
same,normalized growth,[4],0.997
same,normalized growth,"S. cerevisiae deletion strains, locus YNL175C, strain NOP13, hits give low values",1.03
same,normalized growth,"S. cerevisiae deletion strains, locus YNL197C, strain WHI3, hits give low values",1
same,normalized growth,"S. cerevisiae deletion strains, locus YNL224C, strain SQS1, hits give low values",1.01
same,normalized growth,[5],1.01
same,normalized growth,"S. cerevisiae deletion strains, locus YOR083W, strain WHI5 (second series), hits give low values",1.02
same,normalized growth,[6],1.03
same,normalized growth,[7],1
